Reference: PubChem BioAssay
Unmarked numbers belong to inactive results. No rule for the calls is given here.

molecular target: Pantothenate synthetase (Mycobacterium tuberculosis (strain ATCC 25618 / H37Rv)) (UniProt P9WIL5); assay: Coupled enzyme confirmation of inhibitors against recombinant Mtb PanC (AID 375); details: coupled enzyme assay; at 10 µM, active compounds read high;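 also: 0% = full reaction with vehicle and 100% = no enzyme background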
Sequence (P9WIL5 whole entry, looked up): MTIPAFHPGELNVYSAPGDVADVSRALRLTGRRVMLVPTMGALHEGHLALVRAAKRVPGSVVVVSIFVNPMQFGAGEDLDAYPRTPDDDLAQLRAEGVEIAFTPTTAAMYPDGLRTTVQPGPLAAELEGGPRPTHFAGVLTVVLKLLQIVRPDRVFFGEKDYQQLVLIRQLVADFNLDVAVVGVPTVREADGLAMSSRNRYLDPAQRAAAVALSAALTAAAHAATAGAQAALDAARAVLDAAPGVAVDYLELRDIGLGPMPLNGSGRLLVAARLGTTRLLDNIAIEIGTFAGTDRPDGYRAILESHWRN

`N=c1ncn(CC(O)CN2CCOCC2)c2nc(N3CCOCC3)[nH]c12` (stereo not given) and `CCn1c(SCC(=O)N2CCOCC2)nc2c(c1=O)SC(C)C2` (stereo not given) are the same in inhibition: 0% for the first, 0% for the second.

First: CCOC(=O)n1c(=O)oc2cc(S(=O)(=O)N3CCCCC3)ccc21
Second: Cc1ccc(S(=O)(=O)N2CCCC(C(=O)NC3=NCCS3)C2)cc1 (stereo not given)
The inhibition of the first is lower: 7% for the first, 12% for the second.

Compared with `CN(C(=O)COC(=O)C1CCN(S(=O)(=O)c2cccs2)CC1)C1CCS(=O)(=O)C1` (stereo not given), `Cc1ccc(CNC(=O)C2CCN(S(=O)(=O)c3cccs3)CC2)o1` is lower in inhibition: 7% for the first, 0% for the second.

`COC(=O)C1(C(F)(F)F)N=C2Sc3ccccc3N2C(N2CCOCC2)=N1` (stereo not given) and `COc1ccc(-c2nc3c(c(SCC(=O)N4CCOCC4)n2)COC(C)(C)C3)cc1` are the same in inhibition: 0% for the first, 0% for the second.

First: Cc1cnc(SCCc2ccncc2)nc1C
Second: NNC(=O)c1ccncc1
The inhibition of the first is higher: 2% for the first, 0% for the second.

First: C/C(N)=C(/C#N)C(=O)COC(=O)c1cc(C)n(-c2ccc(F)cc2)c1C
Second: CCOC(=O)c1cc(-c2ccc(N)cc2)sc1N
The inhibition of the first is higher: 2% for the first, 0% for the second.

`Cc1ccc(-n2nc(C)c3cc(C(=O)O)sc32)cc1` and `Cc1nc2ccc(C(=O)O)cc2c2c1CC(C)S2` (stereo not given) are the same in inhibition: 0% for the first, 0% for the second.

Going from `CN(CCc1ccccn1)c1ncnc2[nH]ncc12` to `CN(C)c1ccc(NC(=O)c2ccncc2)c2ccccc12`, the inhibition rises from 0% to 6%.

`Cc1nc2ncnn2c(C)c1CCC(=O)NCCCN1CCN(c2cccc(Cl)c2)CC1` and `COc1ccccc1CN1CC(C(=O)N2CCN(c3ccc(F)cc3)CC2)CC1=O` (stereo not given) are the same in inhibition: 0% for the first, 0% for the second.

Compared with `CCOC(=O)c1[nH]c2cc(OC)c(OC)cc2c1NC(=O)C(C)N1CCN(Cc2ccccc2)CC1` (stereo not given), `COc1cc2c(=O)nc3n(c2cc1OC)C(c1ccccc1)N=C(N)N3` (stereo not given) is lower in inhibition: 1% for the first, 0% for the second.

Compared with `CN(C)S(=O)(=O)N1CCN(S(=O)(=O)c2ccc(F)cc2)CC1`, `CN(C)S(=O)(=O)NC(c1ccccc1)c1ccccc1` is higher in inhibition: 0% for the first, 4% for the second.

Compared with `CC1=CC2=C(OC1N(C)C)c1cccc3cccc(c13)C2=O` (stereo not given), `O=c1oc2ccccc2cc1NCc1ccccc1O` is lower in inhibition: 5% for the first, 0% for the second.

Going from `O=C1C2C3C=CC(C3)C2C(=O)N1CNc1ccc(O)cc1` (stereo not given) to `N#Cc1cnn(Cc2ccc(Cl)cc2)c1N`, the inhibition falls from 3% to 0%.

`COc1ccc(C2CC(c3ccccc3)Nc3nc(NC(=O)c4cccs4)nn32)cc1` (stereo not given) and `O=C1c2ccccc2C(Nc2cccnc2)N1Cc1ccccc1Cl` (stereo not given) are the same in inhibition: 0% for the first, 0% for the second.

Going from `CC1=C(C)C(=O)C(CCCCC#CCCCC#CCO)=C(C)C1=O` to `Cc1ccnc(NS(=O)(=O)c2ccc(N=CC3=C(O)CC(C)(C)CC3=O)cc2)n1`, the inhibition rises from 6% to 11%.

`CCN(CC)c1nc(N(CC)CC)[nH]c(=O)n1` and `CCOC(OCC)P(=O)(C(C)C)C(C)C` are the same in inhibition: 0% for the first, 0% for the second.

First: CN(C1CCS(=O)(=O)C1)S(=O)C12CC3CC(CC(C3)C1)C2 (stereo not given)
Second: CCOC(=O)CC12CN3CN(C1)CC(CC(=O)OCC)(C3)C2=O
The inhibition of the first is higher: 3% for the first, 1% for the second.

Going from `COc1ccc(CCNc2oc(-c3ccco3)nc2C#N)cc1` to `COC(=O)c1ccccc1NC(=O)CC(NCc1ccccc1)C(=O)O` (stereo not given), the inhibition falls from 2% to 0%.

`CCCC1Cc2c(sc3ncnc(N)c23)CO1` (stereo not given) and `Cc1cccc(C)c1NC(=O)COC(=O)c1nonc1N` are the same in inhibition: 0% for the first, 0% for the second.

`O=C(O)c1ccc(COc2c(F)c(F)cc(F)c2F)cc1` and `Cc1ccc2cc(C(c3nnnn3CC3CCCO3)N3CCc4ccccc4C3)c(=O)[nH]c2c1` (stereo not given) are the same in inhibition: 0% for the first, 0% for the second.
